Results taken from PubChem BioAssay AID1159580 (chemical genetic matrix, 2015).
Screen size: about 5,500 compounds; about 2,000 (36%) were called active. About 18% were inconclusive and are not listed. No stated cut-off is given here; in the data, active means normalized growth mostly below about 0.91 (no sharp cut-off); inconclusive means no clear call, values can overlap the other calls; inactive means mostly above about 0.92. Some of the results follow.

Assay: chemical genetic growth profiling, strain panel (AID 1159580);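 further: tested at 20 µM; growth read once vehicle control cultures reached saturation at 30 °C; 1 = growth at the plate median or of vehicle wells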
Conditions: growth OD

Measured: normalized growth

c1ccc2c(c1)CCCC2C1=NCCN1 (stereo not given)
inactive: S. cerevisiae deletion strains, locus YKL009W, strain mrt4, stronger effect = lower value 0.995 | S. cerevisiae deletion strains, locus YKL068W, stronger effect = lower value 1 | S. cerevisiae deletion strains, locus YKL085W, strain MDH1 (second series), stronger effect = lower value 1.01 | S. cerevisiae deletion strains, locus YKL085W, strain MDH1, stronger effect = lower value 1.01 | S. cerevisiae deletion strains, locus YKL160W, strain elf1, stronger effect = lower value 1.03 | S. cerevisiae deletion strains, locus YKL190W, strain CNB1, stronger effect = lower value 1.01 | S. cerevisiae deletion strains, locus YKR001C, strain vps1, stronger effect = lower value 0.986 | S. cerevisiae deletion strains, locus YKR026C, strain gcn3, stronger effect = lower value 1.02 | S. cerevisiae deletion strains, locus YKR091W, strain srl3, stronger effect = lower value 1.03 | S. cerevisiae deletion strains, locus YLL001W, strain dnm1, stronger effect = lower value 1.03 | S. cerevisiae deletion strains, locus YLL026W, stronger effect = lower value 1.03 | S. cerevisiae deletion strains, locus YLL041C, strain sdh2, stronger effect = lower value 1.04 | S. cerevisiae deletion strains, locus YLR027C, strain aat2, stronger effect = lower value 1.02 | S. cerevisiae deletion strains, locus YLR039C, strain RIC1, stronger effect = lower value 1.03 | S. cerevisiae deletion strains, locus YLR058C, strain SHM2, stronger effect = lower value 1.01 | S. cerevisiae deletion strains, locus YLR102C, strain apc9, stronger effect = lower value 1 | S. cerevisiae deletion strains, locus YLR113W, strain HOG1, stronger effect = lower value 0.982 | S. cerevisiae deletion strains, locus YLR221C, strain rsa3, stronger effect = lower value 1.04 | S. cerevisiae deletion strains, locus YLR258W, strain gsy2, stronger effect = lower value 1.02 | S. cerevisiae deletion strains, locus YLR262C, strain YPT6 (second series), stronger effect = lower value 1.04 | S. cerevisiae deletion strains, locus YLR262C, strain YPT6, stronger effect = lower value 1.04 | S. cerevisiae deletion strains, locus YLR268W, strain sec22, stronger effect = lower value 1.03 | S. cerevisiae deletion strains, locus YLR320W, strain mms22, stronger effect = lower value 1.03 | S. cerevisiae deletion strains, locus YLR330W, strain CHS5, stronger effect = lower value 1.01 | S. cerevisiae deletion strains, locus YLR342W, strain FKS1 (second series), stronger effect = lower value 1.03 | S. cerevisiae deletion strains, locus YLR342W, strain FKS1, stronger effect = lower value 1.02 | S. cerevisiae deletion strains, locus YLR357W, strain rsc2, stronger effect = lower value 1.04 | S. cerevisiae deletion strains, locus YLR370C, strain arc18, stronger effect = lower value 1.02 | S. cerevisiae deletion strains, locus YLR371W, strain rom2, stronger effect = lower value 1.01 | S. cerevisiae deletion strains, locus YLR384C, strain iki3, stronger effect = lower value 1.03 | S. cerevisiae deletion strains, locus YLR418C, strain cdc73, stronger effect = lower value 0.98 | S. cerevisiae deletion strains, locus YML016C, strain PPZ1, stronger effect = lower value 1.01 | S. cerevisiae deletion strains, locus YML032C, strain rad52, stronger effect = lower value 1 | S. cerevisiae deletion strains, locus YML120C, strain ndi1, stronger effect = lower value 1.01 | S. cerevisiae deletion strains, locus YML124C, strain tub3, stronger effect = lower value 0.986 | S. cerevisiae deletion strains, locus YMR058W, strain fet3, stronger effect = lower value 1.02 | S. cerevisiae deletion strains, locus YMR078C, strain ctf18, stronger effect = lower value 0.997 | S. cerevisiae deletion strains, locus YMR125W, strain sto1, stronger effect = lower value 1.03 | S. cerevisiae deletion strains, locus YMR129W, stronger effect = lower value 1.02 | S. cerevisiae deletion strains, locus YMR205C, strain PFK2, stronger effect = lower value 1.05 | S. cerevisiae deletion strains, locus YMR223W, strain ubp8, stronger effect = lower value 0.985 | S. cerevisiae deletion strains, locus YMR231W, strain pep5, stronger effect = lower value 1.02 | S. cerevisiae deletion strains, locus YMR263W, strain SAP30, stronger effect = lower value 1.01 | S. cerevisiae deletion strains, locus YMR307W, strain GAS1, stronger effect = lower value 1 | S. cerevisiae deletion strains, locus YNL067W, strain RPL9B, stronger effect = lower value 1 | S. cerevisiae deletion strains, locus YNL071W, strain lat1, stronger effect = lower value 1.03 | S. cerevisiae deletion strains, locus YNL128W, strain TEP1, stronger effect = lower value 1.02 | S. cerevisiae deletion strains, locus YNL153C, strain GIM3, stronger effect = lower value 1.06 | S. cerevisiae deletion strains, locus YNL175C, strain NOP13, stronger effect = lower value 0.995 | S. cerevisiae deletion strains, locus YNL183C, strain NPR1, stronger effect = lower value 0.953 | S. cerevisiae deletion strains, locus YNL197C, strain WHI3, stronger effect = lower value 1 | S. cerevisiae deletion strains, locus YNL209W, strain ssb2, stronger effect = lower value 1.02 | S. cerevisiae deletion strains, locus YNL224C, strain SQS1, stronger effect = lower value 1 | S. cerevisiae deletion strains, locus YNL233W, strain BNI4, stronger effect = lower value 1.01 | S. cerevisiae deletion strains, locus YNL248C, strain rpa49, stronger effect = lower value 1.02 | S. cerevisiae deletion strains, locus YNL250W, strain rad50, stronger effect = lower value 0.998 | S. cerevisiae deletion strains, locus YNL271C, strain bni1, stronger effect = lower value 0.998 | S. cerevisiae deletion strains, locus YNL298W, strain CLA4, stronger effect = lower value 1.02 | S. cerevisiae deletion strains, locus YNL307C, strain MCK1, stronger effect = lower value 0.995 | S. cerevisiae deletion strains, locus YNL322C, strain KRE1 (second series), stronger effect = lower value 1.03 | S. cerevisiae deletion strains, locus YNL322C, strain KRE1, stronger effect = lower value 1.01 | S. cerevisiae deletion strains, locus YNR049C, strain mso1, stronger effect = lower value 1.02 | S. cerevisiae deletion strains, locus YNR052C, strain pop2, stronger effect = lower value 1.01 | S. cerevisiae deletion strains, locus YOL006C, strain TOP1, stronger effect = lower value 0.988 | S. cerevisiae deletion strains, locus YOL012C, strain htz1 0.923 | S. cerevisiae deletion strains, locus YOL147C, strain pex11, stronger effect = lower value 0.989 | S. cerevisiae deletion strains, locus YOR001W, strain rrp6, stronger effect = lower value 1.02 | S. cerevisiae deletion strains, locus YOR061W, strain CKA2, stronger effect = lower value 1.01 | S. cerevisiae deletion strains, locus YOR069W, strain VPS5, stronger effect = lower value 1.01 | S. cerevisiae deletion strains, locus YOR070C, strain gyp1, stronger effect = lower value 1.02 | S. cerevisiae deletion strains, locus YOR080W, strain dia2, stronger effect = lower value 1.04 | S. cerevisiae deletion strains, locus YOR083W, strain WHI5 (second series), stronger effect = lower value 1.02 | S. cerevisiae deletion strains, locus YOR083W, strain WHI5, stronger effect = lower value 1.03 | S. cerevisiae deletion strains, locus YOR106W, strain vam3, stronger effect = lower value 1.03 | S. cerevisiae deletion strains, locus YOR136W, strain idh2, stronger effect = lower value 0.994 | S. cerevisiae deletion strains, locus YOR144C, strain elg1, stronger effect = lower value 0.993 | S. cerevisiae deletion strains, locus YOR184W, strain ser1, stronger effect = lower value 0.99 | S. cerevisiae deletion strains, locus YOR231W, strain MKK1, stronger effect = lower value 0.978 | S. cerevisiae deletion strains, locus YOR265W, strain rbl2, stronger effect = lower value 1.02 | S. cerevisiae deletion strains, locus YOR270C, strain vph1, stronger effect = lower value 1.07 | S. cerevisiae deletion strains, locus YOR290C, strain snf2, stronger effect = lower value 1.04 | S. cerevisiae deletion strains, locus YOR316C, strain cot1, stronger effect = lower value 1 | S. cerevisiae deletion strains, locus YPL051W, strain arl3, stronger effect = lower value 1.03 | S. cerevisiae deletion strains, locus YPL055C, strain LGE1, stronger effect = lower value 0.995 | S. cerevisiae deletion strains, locus YPL078C, strain atp4, stronger effect = lower value 1.01 | S. cerevisiae deletion strains, locus YPL106C, strain sse1, stronger effect = lower value 1.06 | S. cerevisiae deletion strains, locus YPL240C, strain hsp82, stronger effect = lower value 1.01 | S. cerevisiae deletion strains, locus YPL241C, strain CIN2, stronger effect = lower value 1.01 | S. cerevisiae deletion strains, locus YPL256C, strain CLN2, stronger effect = lower value 0.959 | S. cerevisiae deletion strains, locus YPR119W, strain clb2, stronger effect = lower value 1.01 | S. cerevisiae deletion strains, locus YPR141C, strain kar3, stronger effect = lower value 0.981 | S. cerevisiae deletion strains, locus YPR163C, strain tif3, stronger effect = lower value 1 | S. cerevisiae deletion strains, locus YPR167C, strain met16, stronger effect = lower value 1 | S. cerevisiae deletion strains, strain wtn01, stronger effect = lower value 0.996 | S. cerevisiae strains, strain wild type, stronger effect = lower value 1.02
